31 molecules from PubChem BioAssay AID1963322 (National Center for Advancing Translational Sciences (NCATS), 2024) can be followed below.

Records with an inconclusive call do not appear. The source made the active and inactive calls. The call rests on the fitted dose curve.

The target in this assay is cAMP-dependent protein kinase catalytic subunit alpha (Homo sapiens) (UniProt P17612). The assay is described as follows: Protein Kinase A (PKA-HiBiT) SDR gain of signal screen. Conditions: PKA-HiBiT structural dynamics response (SDR), luminescence gain of signal; series mostly up to 32.9 µM; activity change, positive = signal gain: at the top concentration. In outline:
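Gain of luminescent signal after Nano-Glo HiBiT detection (10 min, RT) was the read-out. Beforehand, compounds were incubated 30 min at room temperature in the dark with 10 nM final PKA-N-HiBiT, with H-89 as positive control.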
(In general: With HiBiT, luminescence reflects the tagged protein that the partner subunit can reach.)
As for `CCN1C(=O)CNc2ncc(-c3ccc(-c4ncn[nH]4)nc3C)nc21`, the “activity change, positive = signal gain” value is -1.23% (inactive).

Consider `Cc1cc(F)ccc1-c1nc(NCCN=C(N)NC#N)nc2c1ccc(=O)n2-c1c(F)cccc1F`, for which the “activity change, positive = signal gain” value is 4.31% (inactive). Take `Nc1nc(NCCNc2ncc(-n3ccnc3)c(-c3ccc(Cl)cc3Cl)n2)ccc1[N+](=O)[O-]`: the “activity change, positive = signal gain” value is -35.6% (inactive). Take `N#Cc1cccc(-c2c[nH]c3ncnc(N4CCOCC4)c23)c1`: the Potency is 13.4 µM (active). `O=C1C(c2c(O)[nH]c3ccccc23)=Nc2ccccc21`: the “activity change, positive = signal gain” value is 5.12% (inactive). In the case of `CNC(=O)c1ccccc1Nc1nc(Nc2ccc(N3CCOCC3)cc2OC)ncc1Cl`, the “activity change, positive = signal gain” value was 19.9% (inactive). In the case of `Cc1[nH]c(/C=C2\C(=O)Nc3ccc(S(=O)(=O)Cc4c(Cl)cccc4Cl)cc32)c(C)c1C(=O)N1CCC[C@@H]1CN1CCCC1`, the “activity change, positive = signal gain” value was -38.9% (inactive). Take `CCn1nc(C2CCN(C(=O)CCO)CC2)nc1-c1cnc(N)c(-c2nnc(C(C)(C)C)o2)n1`: the “activity change, positive = signal gain” value is 7.07% (inactive). With `CCNC(=O)Nc1ccc(-c2nc3c(c(N4CCOC[C@@H]4C)n2)CCN(c2ncccn2)C3)cc1`, the “activity change, positive = signal gain” value is 2.32% (inactive). Same read-out and setting: as for `COC(=O)Nc1ccc(-c2nc(N3CCOCC3)c3cnn(C4CCN(C(=O)OC)CC4)c3n2)cc1`, the figure is 6.1% (inactive). `Cc1ncc(NC(=O)c2ccc(CN3CCN(C)CC3)c(C(F)(F)F)c2)cc1Nc1nccc(-c2cccnc2)n1`: the “activity change, positive = signal gain” value was 8.51% (inactive). `Cc1cc(NC(=O)c2ccc(C)c(Nc3nccc(-c4cccnc4)n3)c2)cc(-n2cnc(C)c2)c1`: the “activity change, positive = signal gain” value was -7.69% (inactive). Take `COc1ccc(-n2c(C)c([N+](=O)[O-])c3ccc(O)cc32)cc1`: the “activity change, positive = signal gain” value was 4.08% (inactive). Same read-out and setting: under `Cc1ccc(-n2nc(C(C)(C)C)cc2NC(=O)NCc2cc(F)ccc2Oc2ccc3c(cnn3CCO)c2)cc1` stands -20.1% (inactive).

On to `CCOc1ccn(-c2ccc(F)cc2)c(=O)c1C(=O)Nc1ccc(Oc2ccnc(N)c2Cl)c(F)c1`, for which the Potency is 0.813 µM (active). For the molecule `C=CC(=O)Nc1cccc(Oc2nc(Nc3ccc(N4CCN(C)CC4)cc3OC)ncc2Cl)c1`, the “activity change, positive = signal gain” value is 2.43% (inactive).

For the molecule `CNC(=O)c1ccccc1Sc1ccc2c(/C=C/c3ccccn3)n[nH]c2c1`, the “activity change, positive = signal gain” value is -5.73% (inactive).

As to `O=C(Nc1cc(C(F)(F)F)ccc1N1CCCCC1)c1ccncc1`, the “activity change, positive = signal gain” value is 3.42% (inactive).

Regarding `CC(C)(NS(=O)(=O)c1ccc2c(Cl)cnc(N=C(N)N)c2c1)C(=O)O`, the “activity change, positive = signal gain” value was 8.27% (inactive).

Take `Cc1cccc(/C=N/Nc2cc(N3CCOCC3)nc(OCCc3ccccn3)n2)c1`: the “activity change, positive = signal gain” value is -7.95% [at 26.3 µM] (inactive). Turning to `c1ccc2c(-c3cnn4cc(-c5ccc(N6CCNCC6)cc5)cnc34)ccnc2c1`, the activity change, positive = signal gain was 6.14% [at 3.64 µM] (inactive). On to `Oc1ccc(-c2ccc(-c3cc(Nc4cccc(CNC5CC5)c4)n[nH]3)cc2)c(O)c1`, for which the Potency was 10.7 µM (active). For `C=CC(=O)Nc1cc2c(Nc3ccc(F)c(Cl)c3)ncnc2cc1OCCCN1CCOCC1`, the “activity change, positive = signal gain” value is 4.93% (inactive). On to `CN1CCN(c2ccc(Nc3ncc4cc(C#N)c(=O)n(C5CCCC5)c4n3)cc2)CC1`, for which the “activity change, positive = signal gain” value is 10.8% (inactive). Turning to `C=CC(=O)N1CCC[C@@H](n2nc(-c3cccc(C(=O)Nc4ccc(C(C)C)c(C)c4)c3)c3c(N)ncnc32)C1`, the “activity change, positive = signal gain” value is 3.4% (inactive). As to `Nc1ncnc2c1c(-c1cnc3[nH]ccc3c1)nn2C1CCCC1`, the “activity change, positive = signal gain” value is 13.7% (inactive). As to `CC(C)CCN1c2nc(Nc3cc(F)c(O)c(F)c3)ncc2N(C)C(=O)C1C` (stereo unspecified), the “activity change, positive = signal gain” value was -13.2% (inactive). Regarding `Cc1nc(NC(=O)N2CCC[C@H]2C(N)=O)sc1-c1ccnc(C(C)(C)C(F)(F)F)c1`, the “activity change, positive = signal gain” value was -0.666% (inactive). The same measure, in the same setting: under `Cc1nc2ccc(-n3ncc(C(=O)c4cc5ccccc5[nH]4)c3N)cc2[nH]1` stands 4.86% (inactive); under `Cc1cc(Nc2ncc3c(n2)N(C)C(=O)N(c2cc(NC(=O)c4cccc(C(F)(F)F)c4)ccc2C)C3)n(C)n1`, 2.14% (inactive). In the case of `Cc1ccccc1-n1c([C@H](C)Nc2nc(N)nc3nc[nH]c23)nc2cccc(C)c2c1=O`, the “activity change, positive = signal gain” value is 5.87% (inactive).
